Data reported in PubChem BioAssay AID1053205 (Broad Institute, 2014).
Measured potencies and affinities stand elsewhere. Results filed as inconclusive are left out. Active and inactive are the calls of the source.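 The calls were made as follows: active = compounds lowering the FRET ratio whose fitted half-maximal concentration is at most twice their top tested dose; inconclusive = flat partial drop between 30 and 70 percent, or bad fit; inactive = the rest.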

target: Voltage-dependent L-type calcium channel subunit alpha-1D (Homo sapiens) (UniProt Q01668); experiment: disruptors of CaV1.3 IQ/ICDI domain association – cell-based, HEK293, YFP-IQ/CFP-ICDI FRET, cherry-picks, dose response (AID 1053205); conditions: HEK293 YFP-IQ/CFP-ICDI FRET ratio, 10 min; series mostly up to 35 µM
Sequence (Q01668 whole entry, looked up, the tested form may be a part): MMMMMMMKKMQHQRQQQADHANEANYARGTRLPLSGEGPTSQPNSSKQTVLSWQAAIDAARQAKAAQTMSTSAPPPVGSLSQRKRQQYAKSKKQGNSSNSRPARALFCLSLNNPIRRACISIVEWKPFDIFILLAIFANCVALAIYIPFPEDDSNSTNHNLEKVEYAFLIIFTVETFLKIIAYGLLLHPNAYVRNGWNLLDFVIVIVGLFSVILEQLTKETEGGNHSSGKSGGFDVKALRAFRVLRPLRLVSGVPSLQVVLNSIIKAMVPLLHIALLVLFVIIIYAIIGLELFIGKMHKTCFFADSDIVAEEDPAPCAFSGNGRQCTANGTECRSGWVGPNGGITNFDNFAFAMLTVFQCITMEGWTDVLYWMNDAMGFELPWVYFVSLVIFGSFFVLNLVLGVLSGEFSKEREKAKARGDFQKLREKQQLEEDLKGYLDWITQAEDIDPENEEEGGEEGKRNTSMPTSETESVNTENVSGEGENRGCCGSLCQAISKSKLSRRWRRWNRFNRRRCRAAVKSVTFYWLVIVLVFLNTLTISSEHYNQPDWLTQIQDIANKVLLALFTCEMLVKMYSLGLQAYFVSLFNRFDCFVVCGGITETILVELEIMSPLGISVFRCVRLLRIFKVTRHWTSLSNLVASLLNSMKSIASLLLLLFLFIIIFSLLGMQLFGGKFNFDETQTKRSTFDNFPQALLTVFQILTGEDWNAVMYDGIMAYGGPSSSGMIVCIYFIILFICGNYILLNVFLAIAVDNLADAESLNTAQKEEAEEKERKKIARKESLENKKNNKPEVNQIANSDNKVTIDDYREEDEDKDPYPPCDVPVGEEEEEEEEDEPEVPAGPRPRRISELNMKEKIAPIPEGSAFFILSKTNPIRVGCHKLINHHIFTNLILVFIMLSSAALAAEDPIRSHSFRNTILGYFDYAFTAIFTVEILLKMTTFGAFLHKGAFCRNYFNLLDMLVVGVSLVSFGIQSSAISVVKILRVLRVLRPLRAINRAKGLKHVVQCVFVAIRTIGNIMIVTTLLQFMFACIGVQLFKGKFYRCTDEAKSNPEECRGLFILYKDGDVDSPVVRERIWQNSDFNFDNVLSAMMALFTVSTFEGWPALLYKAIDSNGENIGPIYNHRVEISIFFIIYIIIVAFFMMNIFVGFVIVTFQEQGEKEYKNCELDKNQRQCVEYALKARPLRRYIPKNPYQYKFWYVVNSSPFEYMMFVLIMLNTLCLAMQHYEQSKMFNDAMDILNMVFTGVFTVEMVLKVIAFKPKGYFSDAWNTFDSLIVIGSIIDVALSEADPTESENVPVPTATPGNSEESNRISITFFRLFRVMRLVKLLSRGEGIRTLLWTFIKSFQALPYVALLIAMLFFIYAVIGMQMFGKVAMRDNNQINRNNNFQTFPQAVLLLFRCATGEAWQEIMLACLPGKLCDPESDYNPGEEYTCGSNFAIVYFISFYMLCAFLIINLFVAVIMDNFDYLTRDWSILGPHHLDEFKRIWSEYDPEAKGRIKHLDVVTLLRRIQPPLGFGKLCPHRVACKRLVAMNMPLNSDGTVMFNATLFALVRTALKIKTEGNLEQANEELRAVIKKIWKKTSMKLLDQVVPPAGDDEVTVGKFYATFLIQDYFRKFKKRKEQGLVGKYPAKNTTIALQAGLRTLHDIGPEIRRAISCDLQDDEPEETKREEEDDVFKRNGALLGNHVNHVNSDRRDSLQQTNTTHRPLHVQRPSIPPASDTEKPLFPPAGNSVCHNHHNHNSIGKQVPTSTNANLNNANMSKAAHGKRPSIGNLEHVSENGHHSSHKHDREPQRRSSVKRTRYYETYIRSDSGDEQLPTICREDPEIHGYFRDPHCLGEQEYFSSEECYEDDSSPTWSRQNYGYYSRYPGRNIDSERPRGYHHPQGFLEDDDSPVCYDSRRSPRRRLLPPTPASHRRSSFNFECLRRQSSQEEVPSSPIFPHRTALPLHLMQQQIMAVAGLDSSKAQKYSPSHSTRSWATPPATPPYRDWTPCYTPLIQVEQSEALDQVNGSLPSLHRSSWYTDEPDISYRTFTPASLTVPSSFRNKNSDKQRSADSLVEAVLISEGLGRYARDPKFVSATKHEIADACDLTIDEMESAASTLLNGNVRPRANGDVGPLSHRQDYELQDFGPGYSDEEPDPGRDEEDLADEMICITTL

outcome, inactive:
Cc1nc(CCNC(=O)Cc2ccc(Cl)cc2)cs1
CCOc1ccc2nc(NCCCNS(=O)(=O)c3ccc(C)cc3)c(C#N)cc2c1
O=[N+]([O-])c1cccc(-c2n[nH]c(=S)n2-c2ccc(Br)cc2)c1
CCOc1ccc(-n2c(SCC(=O)Nc3nccs3)nnc2-c2ccoc2C)cc1
Cc1noc(C)c1S(=O)(=O)N(CC(=O)N1CCCCCC1)c1ccc(C(C)C)cc1
CCC(C)NC(=S)N1CCN(Cc2ccc3c(c2)OCO3)CC1 (stereo not given)
COc1ccccc1OCc1ccc(C(=O)N(C)c2ccccc2)o1
Nc1ccc(C#Cc2ccc3c(=O)c4ccccc4oc3c2)cc1
CCOc1ccc2nc(NCCCNC(=O)c3cc(OC)c(OC)c(OC)c3)c(C#N)cc2c1
O=C(COC(=O)c1cc(S(=O)(=O)N2CCCCC2)ccc1N1CCOCC1)c1ccccc1Cl
CCC(=O)N1C(C(=O)NCc2ccc(OC)cc2)CSC1c1ccc(OC)cc1 (stereo not given)
Cc1cccn2c(=O)c3cc(C(=O)NC(C)c4ccccc4)c(=N)n(CCCn4ccnc4)c3nc12 (stereo not given)
CCN(CC)CCN1C2=C(C(=O)CC(C)(C)C2)C(c2cccc(F)c2)C2=C1CC(C)(C)CC2=O
Cc1ccc2c(c1)-c1c(cnn1CC(=O)Nc1ccccc1N1CCN(C)CC1)CO2
O=C(O)C1=CC[C@@H](c2ccc(Cl)cc2)N(S(=O)(=O)c2ccc(Cl)cc2)[C@H]1c1ccc(F)cc1
O=C(O)c1ccc(N2N=C(c3ccccc3)CC2c2ccccc2)cc1 (stereo not given)
CCc1nnc(NC(=O)c2ccc(-c3ccccc3F)o2)s1
CC(=O)Nc1cccc(-c2ccnc3c2CC(C(=O)NCc2cccc(Cl)c2)O3)c1 (stereo not given)
O=c1oc2cc(O)ccc2cc1-c1nc2ccccc2o1
CCN1CCc2c(sc(NC(=O)Nc3ccc(Cl)c(Cl)c3)c2C(N)=O)C1
